For experiment [1], the target named is Paired box protein Pax-6 (Homo sapiens) (UniProt P26367). The experiment is described as follows: ATG_Pax6_CIS: Attagene CIS-FACTORIAL HepG2 Assay for human Paired Box 6 (PAX6) (AID 2282956). The note with it: HepG2 CIS-FACTORIAL PAX6 reporter transcription, RNA readout; actives raise or lower the signal. The procedure, abridged:
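HepG2 cells transiently transfected with cis-promoter-driven multiplexed reporter units sensing endogenous transcription factor activity; 24 h chemical exposure. Reporter mRNA quantified by RT-PCR, 6-FAM labelling, HpaI digestion and capillary electrophoresis; bidirectional fit versus DMSO baseline.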

Experiment [2] is described as follows: ATG_PXRE_CIS: Attagene CIS-FACTORIAL HepG2 Assay for human Pregnane X Receptor Element (PXRE) (AID 2282957). The note with it: HepG2 Attagene CIS-FACTORIAL PXRE reporter, mRNA; actives raise or lower the signal. The gist of the method:
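Cis-element reporter mRNA in human hepatoma HepG2 cells is measured 24 h post-dosing by RT-PCR, primer-extension labeling and capillary electrophoresis; gain or loss of signal is fitted relative to DMSO.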

Experiment [3] can be described thus: ATG_RORE_CIS: Attagene CIS-FACTORIAL HepG2 Assay for human RAR-related Orphan Receptor Element (RORE) (AID 2282959). The note with it: HepG2 Attagene cis-factorial RORE reporter, mRNA; actives raise or lower the signal. The procedure, abridged: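 Fluorescence intensity of reporter-specific cDNA fragments, separated by capillary electrophoresis, gives the signal. Source: HepG2 liver cells transiently transfected with cis-element reporters and exposed 24 h; DMSO-normalized bidirectional fit.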

Experiment [4] in a line: ATG_Sox_CIS: Attagene CIS-FACTORIAL HepG2 Assay for human SRY-box transcription factor (SOX) (AID 2282960). The note with it: HepG2 Attagene cis-factorial SOX reporter, mRNA; actives raise or lower the signal. The gist of the method: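 After 24 h of chemical treatment, transfected HepG2 reporter cells are lysed for total RNA. Transcript levels come from RT-PCR with labelled primer extension and capillary electrophoresis, analysed bidirectionally versus DMSO.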

For experiment [5], the target named is Transcription factor Sp1 (Homo sapiens) (UniProt P08047). Kind of experiment: ATG_Sp1_CIS: Attagene CIS-FACTORIAL HepG2 Assay for human Specificity Protein 1 (Sp1) (AID 2282961). The note with it: HepG2 Sp1 cis-reporter transcription, actives raise or lower the signal. The gist of the method:
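Sp1-driven reporter mRNA, read as capillary electrophoresis fluorescence after RT-PCR, in transiently transfected HepG2 cells dosed for 24 h; signal change in either direction relative to DMSO.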

A short description of experiment [6]: ATG_SREBP_CIS: Attagene CIS-FACTORIAL HepG2 Assay for human Sterol Regulatory Element Binding (SREBP) (AID 2282962). The note with it: HepG2 Attagene cis-factorial SREBP reporter, mRNA; actives raise or lower the signal. The gist of the method:
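HepG2 cells transiently transfected with multiplexed cis-promoter reporter units sensing endogenous transcription factors; reporter mRNA measured 24 h after dosing by RT-PCR, 6-FAM labeling, HpaI digestion and capillary electrophoresis. Bidirectional fit versus DMSO.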

Experiment [7] addresses Signal transducer and activator of transcription 3 (Homo sapiens) (UniProt P40763). The experiment is described as follows: ATG_STAT3_CIS: Attagene CIS-FACTORIAL HepG2 Assay for human Signal Transducer and Activator of Transcription 3 (STAT3) (AID 2282963). The note with it: HepG2, Attagene cis-factorial STAT3 reporter transcription; actives raise or lower the signal. The gist of the method:
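Endogenous STAT3-responsive cis-element activity was read in transiently transfected HepG2 cells after 24 h treatment. Reporter transcripts were quantified via RT-PCR and capillary electrophoresis, with DMSO as negative control and bidirectional curve fitting.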

Experiment [8] can be described thus: ATG_TA_CIS: Attagene CIS-FACTORIAL HepG2 Assay for human TA Basal Promoter (AID 2282964). The note with it: HepG2 Attagene CIS-factorial TA basal promoter reporter; actives raise or lower the signal. The gist of the method: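 Multiplexed mRNA reporter assay, HepG2, 24 h. Reporter cDNA amplified, 6-FAM primer-extended, HpaI-cut, CE-sized; DMSO = negative control and baseline.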

The nature of experiment [9]: ATG_TCF_b_cat_CIS: Attagene CIS-FACTORIAL HepG2 Assay for human T-Cell-Factor with beta-catenin (TCF/b-cat) (AID 2282965). The note with it: HepG2 TCF/beta-catenin cis-reporter transcription, actives raise or lower the signal. The procedure, abridged:
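Endogenous transcription factor activity is captured through cis-promoter reporter constructs transiently introduced into human HepG2 liver cells. Induced reporter mRNA is measured after 24 h and fitted bidirectionally relative to DMSO.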

The nature of experiment [10]: ATG_TAL_CIS: Attagene CIS-FACTORIAL HepG2 Assay for human TAL Basal Promoter (AID 2282966).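 Further: background control endpoint measuring basal TAL promoter reporter mRNA not a specific factor.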 The note with it: HepG2 Attagene cis-factorial TAL promoter reporter; actives raise or lower the signal. The gist of the method: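 In this cell-based multiplex, HepG2 liver cells bearing cis-promoter reporter constructs are dosed for 24 hours. Total RNA is reverse-transcribed and amplified, labelled fragments are sized by capillary electrophoresis, and signal changes are fitted bidirectionally versus DMSO.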

A short description of experiment [11]: ATG_TGFb_CIS: Attagene CIS-FACTORIAL HepG2 Assay for human Transforming Growth Factor (TGF) (AID 2282967). The note with it: HepG2 Attagene CIS TGFb reporter, mRNA transcription; actives raise or lower the signal. The gist of the method:
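Transcript-level reporter readout: HepG2 transfectants, 24 h exposure, RNA to cDNA, reporter-specific PCR, fluorescent primer extension, capillary sizing against ROX standards. Gain- or loss-of-signal relative to DMSO.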

Experiment [12] is described as follows: ATG_VDRE_CIS: Attagene CIS-FACTORIAL HepG2 Assay for human Vitamin D Receptor Element (VDRE) (AID 2282968). The note with it: HepG2 VDRE cis-reporter transcription, actives raise or lower the signal. The procedure, abridged:
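Reporter mRNA induction, quantified by capillary electrophoresis of fluorescently labelled RT-PCR products, was read 24 h after dosing HepG2 cells carrying transiently transfected cis-regulated reporter units; gain or loss relative to DMSO.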

For experiment [13], the target named is Nuclear receptor subfamily 1 group I member 3 (Homo sapiens) (UniProt Q14994). The experiment is described as follows: ATG_CAR_TRANS: Attagene TRANS-FACTORIAL HepG2 Assay for human Constitutive Androstane Receptor (CAR) (AID 2282969; active means hit-call score of the fitted dose curve at least 0.9, where 1 is the maximum;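 further: activators raise reporter mRNA above DMSO so AC50 marks induction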). The note with it: HepG2 Attagene TRANS-FACTORIAL CAR reporter. The gist of the method:
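Readout is reporter mRNA induction, quantified by fluorescent primer extension and capillary electrophoresis after RT-PCR. Cells were HepG2 transiently carrying chimeric NR-Gal4 constructs with GAL4-UAS reporters, treated for 24 h; activity scored upward from DMSO.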

The target of experiment [14] is Estrogen receptor (Homo sapiens) (UniProt P03372). Kind of experiment: ATG_ERa_TRANS: Attagene TRANS-FACTORIAL HepG2 Assay for human Estrogen Receptor alpha (ERa) (AID 2282970; active means hit-call score of the fitted dose curve at least 0.9, where 1 is the maximum). The note with it: HepG2 Attagene TRANS ERa GAL4 reporter, mRNA. The gist of the method: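 After 24 h of compound treatment, RNA from HepG2 cells bearing transfected GAL4-UAS reporter constructs is converted to cDNA, amplified and fluorescently labelled. Capillary electrophoresis resolves the ERa-linked reporter; DMSO serves as negative control.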
Sequence of Estrogen receptor (Homo sapiens) (P03372 whole entry, looked up, the tested form may be a part): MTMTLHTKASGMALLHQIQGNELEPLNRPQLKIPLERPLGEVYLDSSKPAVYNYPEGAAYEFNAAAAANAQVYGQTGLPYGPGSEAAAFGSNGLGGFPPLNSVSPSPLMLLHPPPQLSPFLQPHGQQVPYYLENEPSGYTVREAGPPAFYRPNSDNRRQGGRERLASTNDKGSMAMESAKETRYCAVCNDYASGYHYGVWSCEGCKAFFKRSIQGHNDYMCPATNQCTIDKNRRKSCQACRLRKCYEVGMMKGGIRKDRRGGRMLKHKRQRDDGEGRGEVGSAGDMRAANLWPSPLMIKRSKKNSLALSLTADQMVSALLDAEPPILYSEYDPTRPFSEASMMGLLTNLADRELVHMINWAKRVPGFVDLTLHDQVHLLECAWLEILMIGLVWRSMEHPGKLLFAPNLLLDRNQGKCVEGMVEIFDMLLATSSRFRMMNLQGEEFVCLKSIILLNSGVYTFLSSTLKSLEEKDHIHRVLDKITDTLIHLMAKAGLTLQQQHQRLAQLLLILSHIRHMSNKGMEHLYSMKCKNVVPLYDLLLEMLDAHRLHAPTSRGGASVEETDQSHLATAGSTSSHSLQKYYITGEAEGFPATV

In experiment [15] the target is X-box-binding protein 1 (Homo sapiens) (UniProt P17861). Kind of experiment: ATG_Xbp1_CIS: Attagene CIS-FACTORIAL HepG2 Assay for human X-box Binding Protein 1 (XBP1) (AID 2282972). The note with it: HepG2 XBP1 cis-element reporter, Attagene multiplex; actives raise or lower the signal. The gist of the method:
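HepG2 cells transiently transfected with multiple cis-element reporter units report endogenous TF activity; 24 h exposure, then reporter mRNA measured by RT-PCR, 6-FAM labelling, HpaI digestion and capillary electrophoresis. Bidirectional fitting versus DMSO.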

Experiment [16] can be described thus: ATG_Hpa5_TRANS: Attagene TRANS-FACTORIAL HepG2 Assay for human GAL4-Hpa5 Hepatocyte Transcription Factor Basal Promoter (AID 2282975; active means hit-call score of the fitted dose curve at least 0.9, where 1 is the maximum;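 further: hits are increases in reporter mRNA over DMSO baseline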). The note with it: HepG2 Attagene GAL4-Hpa5 transcription reporter. The gist of the method:
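Basal-promoter GAL4 background control within the HepG2 trans-factorial panel of transiently transfected reporter units. Reporter mRNA is measured 24 h after dosing by RT-PCR and capillary electrophoresis, fitted for gain of signal versus DMSO.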

In experiment [17] the target is Steroid hormone receptor ERR1 (Homo sapiens) (UniProt P11474). Kind of experiment: ATG_ERRa_TRANS: Attagene TRANS-FACTORIAL HepG2 Assay for human Estrogen-Related Receptor alpha (ERRa) (AID 2282971; active means hit-call score of the fitted dose curve at least 0.9, where 1 is the maximum). The note with it: HepG2 Attagene TRANS reporter, ERRa transactivation. The procedure, abridged:
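Transfected HepG2, 24 h dosing, ERRa-Gal4 chimera driving GAL4-UAS reporter. Readout: reporter mRNA via RT-PCR plus capillary electrophoresis (fluorescence). Positive direction vs DMSO control.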

Experiment [18] concerns the target Androgen receptor (Homo sapiens) (UniProt P10275). The experiment is described as follows: ATG_AR_TRANS: Attagene TRANS-FACTORIAL HepG2 Assay for human Androgen Receptor (AR) (AID 2282973; active means hit-call score of the fitted dose curve at least 0.9, where 1 is the maximum). The note with it: HepG2 Attagene TRANS-FACTORIAL AR reporter transcription. The procedure, abridged: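 Readout is reporter transcript abundance, quantified by fluorescent RT-PCR products separated on capillary electrophoresis. Human HepG2 liver cells carried transiently transfected NR-Gal4 chimera plus GAL4-UAS reporter constructs and were dosed for 24 h; activity scored upward versus DMSO.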

Values joined by “and” are separate entries in the source; they are usually repeats but may differ in a detail not shown here. Equal values may be shown once. Inconclusive results are not listed. More than one record can exist for a structure, and the calls need not agree. Active and inactive are the calls of the source. How the source made its calls, unless noted: active means hit-call score of the fitted dose curve at least 0.9, where 1 is the maximum; inactive means score below 0.9.

In general, AC50 refers to the concentration at which the activity in the assay is half-maximal.

Sequence of Steroid hormone receptor ERR1 (Homo sapiens) (P11474 whole entry, looked up, the tested form may be a part): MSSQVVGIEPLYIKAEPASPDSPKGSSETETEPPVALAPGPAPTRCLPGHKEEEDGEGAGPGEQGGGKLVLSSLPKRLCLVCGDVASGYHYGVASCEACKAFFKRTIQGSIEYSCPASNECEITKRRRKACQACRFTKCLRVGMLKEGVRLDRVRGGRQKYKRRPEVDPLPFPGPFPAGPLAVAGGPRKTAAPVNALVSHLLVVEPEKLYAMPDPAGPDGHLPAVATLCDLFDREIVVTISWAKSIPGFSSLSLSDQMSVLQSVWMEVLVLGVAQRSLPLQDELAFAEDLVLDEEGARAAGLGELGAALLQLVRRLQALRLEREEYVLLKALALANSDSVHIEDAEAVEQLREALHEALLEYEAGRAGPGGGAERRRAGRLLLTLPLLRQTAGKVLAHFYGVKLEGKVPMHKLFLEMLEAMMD
Sequence of Paired box protein Pax-6 (Homo sapiens) (P26367 whole entry, looked up): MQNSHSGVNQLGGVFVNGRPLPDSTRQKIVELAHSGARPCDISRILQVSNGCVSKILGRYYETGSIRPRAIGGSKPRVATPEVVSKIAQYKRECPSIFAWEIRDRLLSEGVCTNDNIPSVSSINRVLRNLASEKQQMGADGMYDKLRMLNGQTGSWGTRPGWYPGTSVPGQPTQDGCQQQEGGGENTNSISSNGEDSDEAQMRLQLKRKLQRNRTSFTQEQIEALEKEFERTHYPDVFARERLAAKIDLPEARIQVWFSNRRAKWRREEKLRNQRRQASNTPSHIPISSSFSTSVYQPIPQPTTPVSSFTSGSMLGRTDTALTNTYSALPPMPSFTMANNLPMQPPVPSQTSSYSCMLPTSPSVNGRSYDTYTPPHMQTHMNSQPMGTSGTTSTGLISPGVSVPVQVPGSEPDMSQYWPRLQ
Sequence of Signal transducer and activator of transcription 3 (Homo sapiens) (P40763 whole entry, looked up): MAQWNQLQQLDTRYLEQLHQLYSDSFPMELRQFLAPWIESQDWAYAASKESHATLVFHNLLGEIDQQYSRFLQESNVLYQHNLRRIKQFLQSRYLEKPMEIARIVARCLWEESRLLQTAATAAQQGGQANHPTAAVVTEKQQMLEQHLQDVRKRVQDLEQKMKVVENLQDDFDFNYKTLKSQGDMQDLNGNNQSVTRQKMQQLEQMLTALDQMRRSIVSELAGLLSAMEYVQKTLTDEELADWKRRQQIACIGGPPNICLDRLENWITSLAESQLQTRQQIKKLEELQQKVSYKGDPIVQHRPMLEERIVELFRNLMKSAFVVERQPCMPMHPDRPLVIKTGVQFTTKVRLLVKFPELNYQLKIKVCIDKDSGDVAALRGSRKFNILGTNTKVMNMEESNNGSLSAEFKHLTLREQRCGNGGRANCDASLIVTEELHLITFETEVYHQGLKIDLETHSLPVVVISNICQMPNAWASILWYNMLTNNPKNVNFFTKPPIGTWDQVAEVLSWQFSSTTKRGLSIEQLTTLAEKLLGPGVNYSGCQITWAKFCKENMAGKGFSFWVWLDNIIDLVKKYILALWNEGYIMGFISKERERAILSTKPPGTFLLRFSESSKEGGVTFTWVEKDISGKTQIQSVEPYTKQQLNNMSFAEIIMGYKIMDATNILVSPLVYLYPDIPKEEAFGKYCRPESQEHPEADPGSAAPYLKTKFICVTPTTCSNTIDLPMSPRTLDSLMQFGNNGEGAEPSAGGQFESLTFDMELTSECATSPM
Sequence of Transcription factor Sp1 (Homo sapiens) (P08047 whole entry, looked up): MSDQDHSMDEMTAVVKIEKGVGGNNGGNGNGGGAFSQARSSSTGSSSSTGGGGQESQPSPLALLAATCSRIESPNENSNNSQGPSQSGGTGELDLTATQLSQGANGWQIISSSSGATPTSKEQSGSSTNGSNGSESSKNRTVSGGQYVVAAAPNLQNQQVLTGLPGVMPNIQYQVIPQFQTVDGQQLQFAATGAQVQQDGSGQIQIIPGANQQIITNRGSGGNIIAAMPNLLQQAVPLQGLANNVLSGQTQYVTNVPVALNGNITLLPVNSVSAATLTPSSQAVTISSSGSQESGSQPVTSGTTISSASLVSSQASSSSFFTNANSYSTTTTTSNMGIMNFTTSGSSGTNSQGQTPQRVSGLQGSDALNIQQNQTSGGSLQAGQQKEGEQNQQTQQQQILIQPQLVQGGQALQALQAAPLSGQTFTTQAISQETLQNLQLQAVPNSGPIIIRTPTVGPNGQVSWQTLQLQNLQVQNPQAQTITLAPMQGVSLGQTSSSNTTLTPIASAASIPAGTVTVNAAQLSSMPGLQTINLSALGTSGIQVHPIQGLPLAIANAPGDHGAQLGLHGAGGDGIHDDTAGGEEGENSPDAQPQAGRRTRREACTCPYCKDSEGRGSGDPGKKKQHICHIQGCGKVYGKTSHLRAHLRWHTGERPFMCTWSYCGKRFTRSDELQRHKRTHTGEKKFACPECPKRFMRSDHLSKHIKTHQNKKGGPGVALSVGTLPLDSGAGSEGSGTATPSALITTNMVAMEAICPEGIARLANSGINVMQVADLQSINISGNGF
Sequence of Nuclear receptor subfamily 1 group I member 3 (Homo sapiens) (Q14994 whole entry, looked up, the tested form may be a part): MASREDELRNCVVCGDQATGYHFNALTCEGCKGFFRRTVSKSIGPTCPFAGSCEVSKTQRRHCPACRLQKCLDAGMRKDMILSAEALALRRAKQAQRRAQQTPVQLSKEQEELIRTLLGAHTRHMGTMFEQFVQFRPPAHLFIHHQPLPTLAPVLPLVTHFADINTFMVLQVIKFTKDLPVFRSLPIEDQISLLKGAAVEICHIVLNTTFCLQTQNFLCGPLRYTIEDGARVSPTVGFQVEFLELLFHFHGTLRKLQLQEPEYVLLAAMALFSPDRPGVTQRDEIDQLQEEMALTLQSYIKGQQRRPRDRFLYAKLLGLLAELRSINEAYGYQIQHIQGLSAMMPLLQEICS
Sequence of X-box-binding protein 1 (Homo sapiens) (P17861 whole entry, looked up): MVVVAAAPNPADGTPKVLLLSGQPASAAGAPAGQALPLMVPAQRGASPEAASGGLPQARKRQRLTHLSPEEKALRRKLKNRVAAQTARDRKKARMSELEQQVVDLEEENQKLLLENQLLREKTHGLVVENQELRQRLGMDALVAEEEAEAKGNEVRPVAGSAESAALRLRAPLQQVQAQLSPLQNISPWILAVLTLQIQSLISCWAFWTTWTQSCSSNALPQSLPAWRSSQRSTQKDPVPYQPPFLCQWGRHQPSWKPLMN
Sequence of Androgen receptor (Homo sapiens) (P10275 whole entry, looked up, the tested form may be a part): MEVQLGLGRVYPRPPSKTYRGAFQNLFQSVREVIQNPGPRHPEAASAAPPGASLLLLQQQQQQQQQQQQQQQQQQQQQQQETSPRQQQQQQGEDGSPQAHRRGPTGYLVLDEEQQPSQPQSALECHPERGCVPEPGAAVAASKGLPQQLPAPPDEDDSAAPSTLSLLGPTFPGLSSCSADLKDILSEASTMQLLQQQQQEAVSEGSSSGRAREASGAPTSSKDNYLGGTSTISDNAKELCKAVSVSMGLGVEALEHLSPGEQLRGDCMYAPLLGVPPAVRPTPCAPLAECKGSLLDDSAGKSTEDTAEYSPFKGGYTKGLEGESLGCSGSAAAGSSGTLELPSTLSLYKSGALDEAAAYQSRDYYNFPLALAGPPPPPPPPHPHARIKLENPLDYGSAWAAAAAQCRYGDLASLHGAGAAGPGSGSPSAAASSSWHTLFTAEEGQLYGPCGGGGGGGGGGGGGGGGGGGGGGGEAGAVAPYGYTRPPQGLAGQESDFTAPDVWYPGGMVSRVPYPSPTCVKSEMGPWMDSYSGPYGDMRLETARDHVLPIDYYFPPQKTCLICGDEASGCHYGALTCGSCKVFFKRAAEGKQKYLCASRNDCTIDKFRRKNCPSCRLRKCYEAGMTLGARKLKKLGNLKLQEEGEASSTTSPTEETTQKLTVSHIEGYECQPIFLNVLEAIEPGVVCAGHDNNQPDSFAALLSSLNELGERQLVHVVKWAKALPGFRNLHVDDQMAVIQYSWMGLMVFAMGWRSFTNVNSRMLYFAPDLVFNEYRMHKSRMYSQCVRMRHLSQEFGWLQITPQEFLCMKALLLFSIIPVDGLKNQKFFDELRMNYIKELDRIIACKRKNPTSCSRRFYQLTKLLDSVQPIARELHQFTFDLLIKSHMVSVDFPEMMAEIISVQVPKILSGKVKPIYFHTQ

Consider `CCOP(=S)(OCC)SCn1c(=O)oc2cc(Cl)ccc21`, for which the call in experiment [1], in [3], in experiment [4], in [5], in experiment [6] and in [7] was inactive. Further, the outcome in experiment [8], in experiment [9], in experiment [10], in experiment [11], in [13] and in experiment [15] was inactive. In addition, in experiment [16], the molecule was called inactive. The half-maximal activity concentration (AC50) in experiment [2] is 2.21 µM (active); in [12], 13.8 µM (active); in experiment [14], 29.9 µM (active).

For the molecule `COc1ccc(C(c2ccc(OC)cc2)C(Cl)(Cl)Cl)cc1`, the result in experiment [1], in experiment [2], in experiment [3], in experiment [4], in experiment [5] and in experiment [7] was inactive. In addition, the molecule was called inactive in [9], in experiment [10], in experiment [11], in experiment [12], in [13] and in [14]. For the same molecule, the molecule was classed as inactive in experiment [17], in experiment [15] and in [16]. The half-maximal activity concentration (AC50) is 4.17 µM (active) [middle of 4 runs] in [2]; 24.4 µM (active) and 38.1 µM (active) in experiment [5]; 4.94 µM (active) and 16.3 µM (active) and 11.9 µM (active) in experiment [12]; 1.53 µM (active) [middle of 4 runs] in experiment [14]; 28.3 µM (active) in experiment [15].

On to `COP(N)(=O)SC` (configuration not stated), for which the call in experiment [1], in experiment [2], in [3], in experiment [4], in experiment [5] and in experiment [7] was inactive. In addition, the result in experiment [9], in [10], in [11], in experiment [12], in experiment [13] and in experiment [14] was inactive. Further, the result in [15] and in experiment [16] was inactive.

Consider `CCc1nn(C)c(C(=O)NCc2ccc(C(C)(C)C)cc2)c1Cl`, for which the call in experiment [1], in experiment [3], in [4], in experiment [5], in experiment [7] and in experiment [9] was inactive. Further, the result in [10], in experiment [11], in experiment [13], in experiment [14], in experiment [17] and in experiment [16] was inactive. The half-maximal activity concentration (AC50) in [2] was 3.17 µM (active); in experiment [12], 1.91 µM (active); in [15], 0.352 µM (active).

`Cc1ccc(-c2c(Cl)nc(C#N)n2S(=O)(=O)N(C)C)cc1`: the molecule was called inactive in experiment [1], in experiment [4], in [7], in experiment [8], in [9] and in experiment [10]. Moreover, the outcome in experiment [11], in experiment [14], in experiment [18] and in experiment [16] was inactive. For the same molecule, the half-maximal activity concentration (AC50) in experiment [2] was 3.08 µM (active); in [3] it was 16.3 µM (active); in experiment [5], 11.9 µM (active); in experiment [12], 11.9 µM (active); in experiment [15] it was 8.26 µM (active).

For the molecule `CC1=C(C(=O)Nc2ccccc2)SCCO1`, the call in experiment [1], in experiment [3], in experiment [4], in experiment [5], in [7] and in experiment [9] was inactive. Also, the result in experiment [10], in experiment [11], in experiment [12], in experiment [14], in [17] and in experiment [15] was inactive. In addition, the half-maximal activity concentration (AC50) in [2] was 40.4 µM (active).

Take `CCNc1nc(Cl)nc(NC(C)C)n1`: the result in experiment [1], in experiment [3], in [4], in experiment [5], in [7] and in experiment [8] was inactive. Besides, the outcome in experiment [9], in experiment [10], in experiment [11], in experiment [12], in experiment [14] and in experiment [17] was inactive. Further, in experiment [15], the result was inactive. The AC50 in experiment [2] is 27.4 µM (active) [middle of 4 runs].

(Values after PubChem BioAssay (EPA / NIEHS).)
